From PubChem BioAssay
TDP1 block: qHTS Assay for Inhibitors of Tyrosyl-DNA Phosphodiesterase (TDP1); Tyrosyl-DNA phosphodiesterase 1 (Homo sapiens), Q9NUW8; recombinant TDP1, AlphaScreen DNA substrate cleavage; Potency, µM (highest dose often 130 µM), inactives show at the top dose activity change, negative = inhibition, actives largely listed as inhibitors; 350,000 tested, 0.28% active; AID 485290, 2010; further: potency means the concentration at half of the fitted maximal effect; nearly all actives have a fitted effect of over 40% in size
Target sequence (Q9NUW8 whole entry, looked up): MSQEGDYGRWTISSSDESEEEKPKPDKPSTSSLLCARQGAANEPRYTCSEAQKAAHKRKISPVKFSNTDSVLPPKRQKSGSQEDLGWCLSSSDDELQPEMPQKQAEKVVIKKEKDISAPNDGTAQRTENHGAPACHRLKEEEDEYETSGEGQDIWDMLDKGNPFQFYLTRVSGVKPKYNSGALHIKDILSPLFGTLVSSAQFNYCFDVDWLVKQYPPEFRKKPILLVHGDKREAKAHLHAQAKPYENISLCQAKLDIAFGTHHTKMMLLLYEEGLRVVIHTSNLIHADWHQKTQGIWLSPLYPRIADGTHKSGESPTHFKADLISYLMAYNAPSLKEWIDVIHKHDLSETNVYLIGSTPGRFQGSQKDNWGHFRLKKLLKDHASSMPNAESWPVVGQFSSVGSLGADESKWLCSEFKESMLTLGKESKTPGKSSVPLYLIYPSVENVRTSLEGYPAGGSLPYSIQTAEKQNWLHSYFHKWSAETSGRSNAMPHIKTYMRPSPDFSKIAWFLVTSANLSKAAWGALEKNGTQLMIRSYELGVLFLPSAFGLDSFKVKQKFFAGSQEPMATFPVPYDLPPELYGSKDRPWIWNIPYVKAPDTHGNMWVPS
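AlphaScreen read-out: signal falls as enzyme removes the 3' tyrosine-FITC from a 5'-biotinylated DNA oligo (15 nM, 5 min, RT). Enzyme was E. coli-made recombinant Tdp1 at 1 nM, exposed to compound for 15 min beforehand; beads 10 ug/ml, 10 min.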
ELG1 repair inh: qHTS screen for small molecules that inhibit ELG1-dependent DNA repair in human embryonic kidney (HEK293T) cells expressing luciferase-tagged ELG1; 330,000 tested, 2.3% active; HEK293T ELG1-luciferase reporter, luminescence, 16 h; DNA damage induced by 5-fluorouridine; Potency, µM (titrated, usually from 46.1 µM), for the others: at the top dose activity change, negative = inhibition, actives largely listed as inhibitors; further: potency means the concentration at half of the fitted maximal effect; nearly all actives have a fitted effect of over 55% in size
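Luminescence from the luciferase reporter, measured 30 min after ONE-Glo reagent at room temperature, was the read-out. Beforehand, 2,000 cells per well were exposed for 16 hr at 37 °C to 5-fluorouridine together with compound or vehicle.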
IL-1B inflam inh: qHTS for Inhibitors of Inflammasome Signaling: IL-1-beta AlphaLISA Primary Screen; THP-1 LPS/ATP IL-1B secretion, AlphaLISA, 16 h; active compounds read low; activity change, % at 57.5 µM; 360,000 tested, 4.7% active; in the data active means activity change below about -50%; inconclusive means mostly about -30% to -49%
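Secreted IL-1B measured by AlphaLISA bead assay after 16 h compound exposure of THP-1 cells; compounds (final up to 57.5 uM) added 1 h before LPS (250 ng/mL) and ATP (1.25 mM) stimulation; lower signal means less secretion.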
Giardia killer: Small Molecules that selectively kill Giardia lamblia: qHTS; Giardia lamblia trophozoite viability; activity change, % at 7.66 µM, hits read low; 340,000 tested, 0.15% active; AID 540267, 2011; in the data active means activity change below about -80%; inconclusive means between about -30% and that limit;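 further: parasites exposed to compound for two days anaerobically before the ATP read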
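Anaerobic 48 hrs incubation at 37 deg C of 100 trophozoites/well with test compounds; ATPLite 1-Step luminescence, 15-30 min RT, reports cellular ATP as viability.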
TDP1 cell CPT: qHTS for Inhibitors of human tyrosyl-DNA phosphodiesterase 1 (TDP1): qHTS in cells in presence of CPT; chicken DT40 Tdp1-/-;hTDP1 cells + 20 nM CPT, ATP luminescence, 48 h; Potency, µM (highest dose often 46.2 µM), without a hit: top-dose activity change, negative = growth inhibition, hits mostly inhibitors; 420,000 tested, 12% active; AID 686979, 2013; further: potency means the concentration at half of the fitted maximal effect; nearly all actives have a fitted effect of over 55% in size
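Chicken DT40 Tdp1-/- cells stably complemented with human TDP1 were seeded at 400 cells/well in medium containing 20 nM camptothecin, exposed to pin-transferred compounds, and grown at 37 °C for at least 48 hr. Viability was read as ATP luminescence.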
TDP1 cell noCPT: qHTS for Inhibitors of human tyrosyl-DNA phosphodiesterase 1 (TDP1): qHTS in cells in absence of CPT | DT40 Tdp1-/- hTDP1 cells, no CPT, ATP luminescence, 48 h | AID 686978, 2013 | 420,000 tested, 15% active | Potency, µM (titrated, usually from 46.2 µM), for the others: top-dose activity change, negative = growth inhibition, actives largely listed as inhibitors; further: potency means the concentration at half of the fitted maximal effect; nearly all actives have a fitted effect of over 55% in size
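Readout: luminescence from CellTiter-Glo after 30 min in the dark at RT. Cells: DT40 Tdp1-/- with stable hTDP1, 400/well. Exposure: compounds alone, ≥48 hr, 37 °C.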
* hit, by the source's call; i = inactive; ? = inconclusive; · = not tested or not shown; ! = not confirmed by another sample; [ ] = dose if it differs, or a comment. Compounds with a hit are over-represented: about 19% of the library has one in this group of screens. Unless noted, the call rests on the fitted dose curve; in most records, active means well fitted curve in the direction sought with a large enough effect; inconclusive means small, poorly fitted or top-dose-only effect, or another doubt; inactive means no such curve, though single readings can be large; an effect the other way counts as inactive or inconclusive. On the % scale 0 is the no-effect control and ±100 the full control effect.

SMILES | TDP1 block | ELG1 repair inh | IL-1B inflam inh | Giardia killer | TDP1 cell CPT | TDP1 cell noCPT
CNc1ccc2ncc(-c3ccc(OC)c(OC)c3)n2n1 | · | · | -66* | · | 2.6µM* | 2.1µM*
Cc1ccc2c(c1)c(=O)c(C(=O)c1ccc3c(c1)OCO3)cn2Cc1cccc(F)c1 | 1% | · | · | · | ? | 16µM*
CCN(CC)S(=O)(=O)c1ccc(Cc2ncc(C(F)(F)F)cc2Cl)s1 | -7% | ? | -58* | 15 | ? | 21µM*
COc1ccccc1N1CCN(CCCNC(=O)c2nnc(Cc3c(F)cccc3Cl)o2)CC1 | 2% | · | · | · | -26% | ?
COc1ccc(OC)c(N(CC(=O)N2CCOCC2)S(C)(=O)=O)c1 | · | 4% | 2 | 20 | 22% | -19%
COc1ccccc1NC(=O)c1sc2nc(N3CCOCC3)c3c(c2c1N)CCCC3 | -14% | 0% | i | 5 | ? | ?
CCOCc1c(C(=O)OCC(=O)Nc2ccc(C)c(S(=O)(=O)N(C)C)c2)oc2ccccc12 | 1% | -19% | 3 | 7 | ? | 21µM*
O=C(Nc1cccc(-c2cccc(Cl)c2)c1)C1CCN(Cc2nccs2)CC1 | · | · | -26 | · | 9.2µM* | 5.8µM*
COc1ccc(C)cc1NC(=O)CCN1CC(C)OC(C)C1 (stereo not given) | 3% | 5% | 45 | -10 | 0% | -2%
COc1cccc(C(=O)Oc2ccc(/C=N/Nc3ccc(C(=O)O)cc3)cc2OC)c1 | · | ? | -1 | -10 | ? | 29µM*
CCc1ccccc1NC(=S)N=Nc1c(O)n(C)c2ccc(S(=O)(=O)N3CCOCC3)cc12 | -8% | ? | 0 | -9 | 5.2µM* | 5.8µM*
CCc1ccc(NC(=O)Cn2c(=O)n(CCCCC(=O)NCc3ccc4c(c3)OCO4)c(=O)c3ccccc32)cc1 | 7% | · | · | · | ? | -27%
CCc1ccc(C2c3[nH]c4ccccc4c3CCN2C(=O)CN2CCN(CC)CC2)cc1 (stereo not given) | 0% | -4% | -72* | 9 | ? | 26µM*
O=C(CSc1cn(CC(=O)N2CCOCC2)c2ccccc12)Nc1ccccc1F | 3% | · | · | · | -1% | -5%
COCCN1C(=O)CCC1(C)c1nnnn1-c1c(C)cccc1C (stereo not given) | · | · | 19 | · | -6% | -17%
Cc1oc2ncn(C)c(=O)c2c1C(=O)N(C)c1ccccc1F | 3% | · | · | · | -7% | 12%
COCCNCCCCSc1ccc(Cl)cc1 | -1% | 0% | -6 | 3 | 15µM* | 18µM*
Cc1ccc(NC(=O)Cn2c(=O)n(Cc3ccco3)c(=O)c3ccc(C(=O)NC4CCCC4)cc32)c(C)c1 | -7% | · | · | · | 16µM* | 16µM*
COC(=O)CC1Oc2ccc(F)cc2-n2cc(-c3ccc(Cl)cc3)nc21 (stereo not given) | 6% | · | · | · | 9.2µM* | 4.1µM*
COc1ccc(S(=O)(=O)Nc2ccc(CC#N)cc2)cc1 | -5% | -2% | 16 | 2 | -16% | -13%
Cc1ccc(C(=O)CC2(O)C(=O)N(Cc3ccccc3F)c3ccccc32)cc1 (stereo not given) | 5% | · | · | · | ? | ?
O=C(NNc1nc2ccccc2s1)c1ccc(F)cc1 | 11% | ? | 3 | -3 | 11% | -13%
Nc1nc(N2CCN(C/C=C/c3ccccc3)CC2)nc2ccccc12 | 4% | -14% | -4 | 21 | 21µM* | ?
CNC(=O)c1cc2c(n(-c3ccc(C)cc3)c1=O)CC(C)(C)CC2=O | · | · | · | · | 0% | 0%
O=C(/C=C/c1ccccc1)CCN1CCCCC1 | · | · | -90* | 13 | 1.2µM* | 0.92µM*
SMILES | TDP1 block | ELG1 repair inh | IL-1B inflam inh | Giardia killer | TDP1 cell CPT | TDP1 cell noCPT
Clc1ccc(C[n+]2csc3ccccc32)cc1 | 8% | ? | -110* | 15 | 0.41µM* | 0.52µM*
C[C@@H]1CCCCO[C@@H](CN(C)C(=O)CCCN(C)C)[C@@H](C)CN([C@H](C)CO)C(=O)c2cc(NC(=O)CCC(F)(F)F)ccc2O1 | · | · | 7 | · | 0% | -24%
Cc1cccc(OCC(=O)N(Cc2ccco2)c2c(N)n(Cc3ccccc3)c(=O)[nH]c2=O)c1 | 2% | 9% | 0 | -13 | -3% | 0%
O=C1OC[C@H]2CCCN2C(=O)[C@@H](CC(=O)N(CCO)Cc2ccccc2)C/C=C\C[C@H]1Cc1ccc(F)cc1 | 2% | -29% | -23 | 1 | 13µM* | 18µM*
COc1ccc2c(CNCCc3ccco3)c(C(=O)O)n(Cc3ccccc3)c2c1 | 5% | · | · | · | 0% | ?
COCCCNc1oc(-c2ccc(COc3ccc(Cl)cc3)o2)nc1C#N | 8% | · | · | · | 16µM* | ?
CC(=O)OC1CC(c2cc(C(C)(C)C)c(O)c(C(C)(C)C)c2)=NO1 (stereo not given) | -1% | 0% | 44 | -8 | -26% | -16%
COc1ccc(NC(=O)CN2C(=O)COc3ccc(S(=O)(=O)N4CCOCC4)cc32)cc1Cl | 2% | 19% | ? | -6 | ? | 18µM*!
COc1ccc(Cc2nnc(-c3cccc(C)c3)o2)cc1OC | 3% | 0% | 28 | -1 | ? | ?
COc1ccccc1-n1cnnc1SCC(=O)c1c[nH]c2ccccc12 | 2% | 0% | 11 | 11 | -24% | -25%
Cc1cc(-c2nsc(=O)o2)c(S(C)(=O)=O)s1 | 7% | 1% | 0 | 7 | 21µM* | 16µM*
Cc1cc(NCCO)c2ccccc2n1 | 0% | -9% | 2 | -1 | 3% | -19%
CCN1CCCc2cc(CN(CCN3CCOCC3)C(=S)Nc3ccc(OC)c(Cl)c3)ccc21 | 6% | 3% | 0 | -24 | ? | 9.2µM*
Cc1ccc(C(=O)N(CCC2=CCCCC2)c2c(N)n(Cc3ccccc3)c(=O)[nH]c2=O)o1 | · | 9.2µM* | -13 | -1 | -6% | ?
CCCCC(=O)Nc1ccc2nc(SCC(=O)N3CCc4ccccc43)sc2c1 | -4% | · | · | · | 15µM* | 5.8µM*
